Experimental data reported in PubChem BioAssay.
Values joined by “and” are separate entries in the source; they are usually repeats but may differ in a detail not shown here. Equal values may be shown once. Active and inactive are the calls of the source. No rule for the calls is given here.

What follows are compounds tested against Pantothenate synthetase (Mycobacterium tuberculosis (strain ATCC 25618 / H37Rv)) (UniProt P9WIL5) (assay: Coupled enzyme confirmation of inhibitors against recombinant Mtb PanC (AID 375;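 also: 0% = full reaction with vehicle and 100% = no enzyme background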)). Conditions: coupled enzyme assay; at 10 µM, hits give high values.
Sequence of Pantothenate synthetase (Mycobacterium tuberculosis (strain ATCC 25618 / H37Rv)) (P9WIL5 whole entry, looked up): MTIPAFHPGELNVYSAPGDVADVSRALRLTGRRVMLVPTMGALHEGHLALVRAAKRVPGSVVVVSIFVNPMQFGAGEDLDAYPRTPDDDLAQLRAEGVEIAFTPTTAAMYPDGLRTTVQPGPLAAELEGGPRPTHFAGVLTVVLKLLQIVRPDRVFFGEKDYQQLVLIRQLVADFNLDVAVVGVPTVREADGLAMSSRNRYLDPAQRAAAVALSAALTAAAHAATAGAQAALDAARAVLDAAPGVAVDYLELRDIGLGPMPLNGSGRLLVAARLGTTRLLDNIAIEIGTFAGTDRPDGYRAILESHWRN

| Compound | inhibition |
| --- | --- |
| COc1ccccc1OCC(=O)Nc1cccc(-c2nc3ccccc3o2)c1 | 0% (inactive) |
| CCNC(=O)CC1C(=O)N(c2ccccc2)C(=O)N1CCC(C)C (stereo not given) | 0% (inactive) |
| Cn1c(Cl)nc2ccccc21 | 0% (inactive) |
| Cc1cc(C)c(S(=O)(=O)Nc2cccnc2)c(C)c1 | 0% (inactive) |
| Cc1cc(C)n(CC2CC(=O)N(c3ccc(Cl)c(Cl)c3)C2=O)n1 (stereo not given) | 0% (inactive) |
| CCN(CC)S(=O)(=O)c1ccc(C(=O)N2CCN=C2SCc2cccnc2)cc1 | 0% (inactive) |
| CCCCOC(=O)Nc1nccs1 | 9% (inactive) |
| CN(C)C(=O)Oc1cccc([N+](C)(C)C)c1 | 9% (inactive) and 0% (inactive) |
| COC(=O)c1cccc(NC(=O)CN2CCN(Cc3ccccc3)CC2)c1 | 2% (inactive) |
| Cc1ccc(C)c(N2CCN(C(=O)c3cc4ccccn4n3)CC2)c1 | 0% (inactive) |
| O=S(=O)(c1cccc2cnccc12)N1CCCNCC1 | 3% (inactive) |
| COc1ccc(C)cc1NC(=O)CSc1nnnn1Cc1ccccc1 | 2% (inactive) |
| Cc1cccc(-c2cc3nc(C)cc(NCCCN(C)C)n3n2)c1 | 0% (inactive) |
| O=C(Nc1cccnc1)Nc1ccc2c(c1)OCO2 | 0% (inactive) |
| O=C(c1cccc(C(=O)N2CCN(c3ccccc3)CC2)c1)N1CCN(c2ccccc2)CC1 | 0% (inactive) |
| O=C(NCC12CC3CC(C1)CC(CNC(=O)N1CCCC1)(C3)C2)N1CCCC1 | 0% (inactive) |
| CCOC(=O)N1CCN(C(=O)c2n[nH]c(=O)c3ccccc23)CC1 | 2% (inactive) |
| Cc1ccc(S(=O)(=O)N2C(=O)CCC2C(=O)Nc2ccc3c(c2)OCCO3)cc1 (stereo not given) | 0% (inactive) |
| c1ccc(-c2nnc(-c3ccco3)n2-c2ccccc2)cc1 | 0% (inactive) |
| CCOC(=O)c1ccc2[nH]c3c(c2c1)CN(C)CC3 | 1% (inactive) |

| Compound | inhibition |
| --- | --- |
| O=C(CSc1nnc(Cn2nnc(-c3ccccc3)n2)n1-c1ccccc1)Nc1ccc(F)cc1 | 1% (inactive) |
| COc1ccccc1-c1coc2c(CN3CCN(CCO)CC3)c(O)ccc2c1=O | 0% (inactive) |
| NC(N)=Nc1nc(CSCC/C(N)=N/S(N)(=O)=O)cs1 | 0% (inactive) |
| O=C(c1ccco1)N1CCN(CC2CC3C=CC2C3)CC1 (stereo not given) | 7% (inactive) |
| CC(C)CCn1c(NCCc2ccccc2)nc2c1c(=O)n(C)c(=O)n2C | 0% (inactive) |
| CC(=O)c1cc(-c2ccc(F)cc2)n(CCC(=O)Nc2cc(C)[nH]n2)c1C | 4% (inactive) |
| O=C(Nc1ccccc1N1CCCCC1)c1ncoc1-c1ccc(F)cc1 | 1% (inactive) |
| Cc1ccc(O)c(NC(=O)COc2cc(C)ccc2C)c1 | 0% (inactive) |
| Nc1nnnn1NCc1cccc(OCc2ccccc2)c1 | 0% (inactive) |
| CC(C)CC(c1nnnn1C1CCCC1)N1CCN(c2ccccc2F)CC1 (stereo not given) | 0% (inactive) |
| Cc1onc(-c2ccccc2)c1C(=O)Nc1ccnn1C1CCCCC1 | 1% (inactive) |
| CCn1c(NCc2ccc(N(C)C)cc2)nc2ccccc21 | 0% (inactive) |
| CCc1c(C)n([O-])c2c([n+]1=O)CCC2 | 0% (inactive) |
| CCCOc1ccc([C@@H]2C3CN(C(=O)OCC)CC=C3C(C#N)=C(N)C2(C#N)C#N)cc1OC (stereo not given in full) | 1% (inactive) |
| C=CCNC(=O)C1CC(=O)N(c2ccc(OCC(=O)Nc3ccc(OC)cc3)cc2)C1 (stereo not given) | 0% (inactive) |
| CCOc1ccc2nc(SCC#N)c(C#N)cc2c1 | 0% (inactive) |
| COc1ccc(NC(=O)CS(=O)CC(=O)Nc2cc(Cl)ccc2OC)cc1 (stereo not given) | 3% (inactive) |
| CCCn1cnc2c(cnn2-c2ccc(F)cc2)c1=O | 4% (inactive) |
| COc1ccc(C(=O)c2coc3ccc(O)c(CN4CCCCC4)c23)cc1 | 0% (inactive) |
| Cc1ccc(CCNC(=O)Cn2cccc2)cc1 | 0% (inactive) |
